Data published in PubChem BioAssay (EPA / NIEHS).
Records with an inconclusive call do not appear. Calls of active or inactive are those of the source. Rule for the calls, unless noted: active = hit-call score of the fitted dose curve at least 0.9, where 1 is the maximum; inactive = score below 0.9.

Tests used:
[1] = ACEA_ER_80hr: ACEA Biosciences xCELLigence Real-Time Cell Analysis on Estrogen Receptor Agonism for Proliferation (AID 2282667; active = hit-call score of the fitted dose curve at least 0.9, where 1 is the maximum); conditions: T47D proliferation, impedance (xCELLigence), 80 h
Summary of the method: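 Cell-growth kinetics were measured by impedance in T47D cells treated continuously with compound (top 100 uM final, 1:4 steps, 8 points). Activity at 80 h was scored as signal gain over the DMSO baseline.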

[2] = ATG_CRE_CIS: Attagene CIS-FACTORIAL HepG2 Assay for human cAMP Responsive Element (CRE) binding protein 3 (AID 2282926); conditions: HepG2 CRE cis-reporter, Attagene multiplexed mRNA; actives raise or lower the signal
Summary of the method: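 Cells carrying cis-regulated reporter constructs respond through their own endogenous factors. After 24 h treatment, RNA is reverse-transcribed, amplified, labelled and sized by capillary electrophoresis; up- and down-regulation are both scored against vehicle.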

[3] = target: CCAAT/enhancer-binding protein beta (Homo sapiens) (UniProt P17676); assay: ATG_C_EBP_CIS: Attagene CIS-FACTORIAL HepG2 Assay for human CCAAT/Enhancer Binding Protein (C/EBP) beta (AID 2282927); conditions: HepG2 Attagene cis-factorial transcription factor reporter; actives raise or lower the signal
Summary of the method: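 HepG2 transiently transfected with multiplexed reporter units under cis-regulatory promoters reporting endogenous C/EBPb activity. After 24 h exposure, reporter mRNA assayed by RT-PCR, fluorescent labelling, HpaI digestion and capillary electrophoresis; bidirectional fitting versus DMSO.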

[4] = ATG_CMV_CIS: Attagene CIS-FACTORIAL HepG2 Assay for human CMV (Internal Marker) (AID 2282928); conditions: HepG2 CMV promoter reporter, transcription factor profiling; actives raise or lower the signal;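 note: endpoint acts as a background internal control marker rather than a target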
Summary of the method: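 Fluorescence intensity of RT-PCR-derived reporter fragments, resolved by capillary electrophoresis, gives the signal. HepG2 liver cells bearing transfected cis-element reporters were treated 24 h; activity in either direction was fit relative to DMSO-treated controls.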

[5] = target: Aryl hydrocarbon receptor (Homo sapiens) (UniProt P35869); assay: ATG_Ahr_CIS: Attagene CIS-FACTORIAL HepG2 Assay for human Aryl Hydrocarbon Receptor (Ahr) (AID 2282930); conditions: HepG2 AhR cis-factorial reporter transcription; actives raise or lower the signal
Summary of the method: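 HepG2 cells transiently transfected with cis-element-driven multiplexed reporter units; endogenous AhR activity read as reporter mRNA 24 h after dosing, via RT-PCR, 6-FAM labelling, HpaI digestion and capillary electrophoresis. Bidirectional fit relative to DMSO.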

[6] = ATG_AP_1_CIS: Attagene CIS-FACTORIAL HepG2 Assay for human Activator Protein 1 (AP-1) (AID 2282931); conditions: HepG2 Attagene cis-factorial AP-1 reporter mRNA; actives raise or lower the signal
Summary of the method: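 Transient MRTU transfection of HepG2 → 24 h chemical treatment → RNA isolation, RT-PCR, 6-FAM labelling, HpaI digest → capillary electrophoresis. Fit: bidirectional, DMSO negative control.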

[7] = ATG_AP_2_CIS: Attagene CIS-FACTORIAL HepG2 Assay for human Activator Protein 2 (AP-2) (AID 2282932); conditions: HepG2 AP-2 cis-reporter, Attagene transcription factor profiling; actives raise or lower the signal
Summary of the method: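 Read-out: fluorescent reporter mRNA via RT-PCR and capillary electrophoresis, 24 h post-dose in transiently transfected HepG2. Endogenous factors drive cis-promoter reporters; gain or loss of signal fitted bidirectionally against DMSO.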

[8] = ATG_BRE_CIS: Attagene CIS-FACTORIAL HepG2 Assay for human Bone Morphogenetic Protein (BMP) Response Element (BRE) (AID 2282933); conditions: HepG2 BMP response element reporter, Attagene transcription factor profiling; actives raise or lower the signal
Summary of the method: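 HepG2 cells transiently transfected with multiplexed cis-element reporter units were dosed with chemical for 24 h. Reporter mRNA was measured by RT-PCR with fluorescent labelling, HpaI digestion and capillary electrophoresis; bidirectional fitting relative to DMSO.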

[9] = target: Retinoic acid receptor alpha (Homo sapiens) (UniProt P10276); assay: ATG_DR5_RAR_CIS: Attagene CIS-FACTORIAL HepG2 Assay for human Retinoic Acid Receptor Alpha (RARE), DR5 submotif (AID 2282934); conditions: HepG2 Attagene cis-factorial RARE DR5 reporter, mRNA; actives raise or lower the signal;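 for AC50: reporter responds to endogenous RAR alpha beta and gamma in HepG2 not RARA alone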
Summary of the method: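 HepG2 cells transiently transfected with multiplexed reporter units; DR5 cis-element drives reporter through endogenous transcription factors. After 24 h dosing, reporter mRNA quantified by RT-PCR, fluorescent labeling, HpaI digestion and capillary electrophoresis; bidirectional fitting versus DMSO.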

[10] = ATG_DR4_LXR_CIS: Attagene CIS-FACTORIAL HepG2 Assay for human Liver X Receptor (LXR), DR4 submotif (AID 2282929); conditions: HepG2 Attagene DR4 cis-reporter, mRNA transcription; actives raise or lower the signal
Summary of the method: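 HepG2, transient MRTU transfection, cis-element (DR4) promoter; 24 h compound exposure; total RNA → oligo(dT) RT → PCR → 6-FAM primer extension → HpaI cut → CE. Gain/loss vs DMSO, bidirectional fit.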

Measured: AC50

CCAAT/enhancer-binding protein beta (Homo sapiens), sequence (P17676 whole entry, looked up): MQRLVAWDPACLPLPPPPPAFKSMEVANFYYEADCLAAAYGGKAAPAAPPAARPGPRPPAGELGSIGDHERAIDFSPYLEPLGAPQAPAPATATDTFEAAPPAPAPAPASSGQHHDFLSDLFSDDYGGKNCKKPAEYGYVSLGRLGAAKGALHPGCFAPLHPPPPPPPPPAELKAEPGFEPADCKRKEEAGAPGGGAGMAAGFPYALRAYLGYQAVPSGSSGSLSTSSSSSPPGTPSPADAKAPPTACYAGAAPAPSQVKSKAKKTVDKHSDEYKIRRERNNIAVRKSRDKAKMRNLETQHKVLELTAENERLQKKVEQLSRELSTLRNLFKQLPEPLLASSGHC
Aryl hydrocarbon receptor (Homo sapiens), sequence (P35869 whole entry, looked up): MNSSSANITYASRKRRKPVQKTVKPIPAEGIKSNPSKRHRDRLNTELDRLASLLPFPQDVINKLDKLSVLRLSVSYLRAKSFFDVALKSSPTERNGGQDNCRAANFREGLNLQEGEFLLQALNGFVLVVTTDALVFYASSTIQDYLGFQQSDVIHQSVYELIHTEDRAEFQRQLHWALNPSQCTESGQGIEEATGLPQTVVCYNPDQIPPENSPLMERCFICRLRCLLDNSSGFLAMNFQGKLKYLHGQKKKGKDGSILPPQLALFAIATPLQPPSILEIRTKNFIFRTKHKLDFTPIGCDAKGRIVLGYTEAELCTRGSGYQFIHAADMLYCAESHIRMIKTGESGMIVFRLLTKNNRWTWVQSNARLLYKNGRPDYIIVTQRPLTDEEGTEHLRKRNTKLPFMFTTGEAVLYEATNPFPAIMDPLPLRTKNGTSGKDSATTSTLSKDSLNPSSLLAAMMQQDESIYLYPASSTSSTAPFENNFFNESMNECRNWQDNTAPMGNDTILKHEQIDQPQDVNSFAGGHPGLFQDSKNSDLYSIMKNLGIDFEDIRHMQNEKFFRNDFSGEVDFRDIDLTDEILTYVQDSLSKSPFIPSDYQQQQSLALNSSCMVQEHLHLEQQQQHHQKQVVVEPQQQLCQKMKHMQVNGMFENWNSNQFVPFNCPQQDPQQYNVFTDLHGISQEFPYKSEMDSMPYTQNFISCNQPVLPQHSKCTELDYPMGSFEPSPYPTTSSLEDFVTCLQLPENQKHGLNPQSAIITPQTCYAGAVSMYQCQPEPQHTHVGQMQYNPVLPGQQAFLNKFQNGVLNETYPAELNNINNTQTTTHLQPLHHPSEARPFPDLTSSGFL
Retinoic acid receptor alpha (Homo sapiens), sequence (P10276 whole entry, looked up): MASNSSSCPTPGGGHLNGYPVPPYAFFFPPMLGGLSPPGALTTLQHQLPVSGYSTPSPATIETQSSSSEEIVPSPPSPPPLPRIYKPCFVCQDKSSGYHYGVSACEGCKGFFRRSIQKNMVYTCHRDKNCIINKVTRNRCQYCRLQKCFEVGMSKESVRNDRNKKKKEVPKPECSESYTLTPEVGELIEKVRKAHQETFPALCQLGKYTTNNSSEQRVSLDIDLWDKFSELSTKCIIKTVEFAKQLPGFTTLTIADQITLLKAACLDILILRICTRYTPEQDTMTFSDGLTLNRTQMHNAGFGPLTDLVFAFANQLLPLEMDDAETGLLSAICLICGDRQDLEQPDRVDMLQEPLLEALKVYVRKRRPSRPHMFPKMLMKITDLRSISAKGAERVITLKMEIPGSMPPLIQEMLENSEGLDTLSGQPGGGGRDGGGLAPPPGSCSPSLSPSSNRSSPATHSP

c1ccc2c(c1)[nH]c1ccccc12
active: [5] 18 µM
not listed: [10]
inactive: all other assays above

Cn1cccc1
active: [6] 26.4 µM
not listed: [4]
inactive: all other assays above

CCCCCCCCCCCC(=O)OCC
not listed: [5] | [10]
inactive: all other assays above

CCCCOCCOCCOC(C)=O
not listed: [4] | [5]
inactive: all other assays above

CC(=O)c1ccc(S(=O)(=O)NC(=O)NC2CCCCC2)cc1
active: [5] 100 µM
not listed: [7] | [10]
inactive: all other assays above

C=CCCCCCCCCC=O
not listed: [6] | [7] | [10]
inactive: all other assays above

CC(C)CCCCCOC(=O)CS
not listed: [4]
inactive: all other assays above

[Cl][Sc]([Cl])[Cl]
not listed: [4] | [5]
inactive: all other assays above

CCCCCCCCC(CO)CCCCCC (configuration not stated)
inactive: [1] | [3] | [5] | [8] | [9]
active: [2] 100 µM | [10] 53 µM

C=Cc1ccc(OC(C)=O)cc1
not listed: [4] | [10]
inactive: all other assays above

Clc1cccnc1
not listed: [4]
inactive: all other assays above

CC=C(C)C(C)=O
active: [9] 43 µM
not listed: [4]
inactive: all other assays above

CC(=O)CCC=C(C)C
not listed: [4] | [7]
inactive: all other assays above

CC(CC=O)CC(C)(C)C (configuration not stated)
not listed: [8] | [10]
inactive: all other assays above

C=C(C)C(=O)OCCOC(=O)C(=C)C
not listed: [4]
inactive: all other assays above

CCC(C)C(=O)OC (configuration not stated)
not listed: [1]
inactive: all other assays above

CC(C)(CO)C(O)C(=O)NCCCO (configuration not stated)
not listed: [1] | [6]
inactive: all other assays above

Cc1cccc(C(C)(C)C)c1O
inactive: [2] | [3] | [4] | [6] | [7] | [9]

CC(=O)CCC1=C(C)CCCC1(C)C
not listed: [1] | [10]
inactive: all other assays above

CCOC(=O)OC(=O)OCC
not listed: [1]
inactive: all other assays above

CC(=O)OC(C)c1ccccc1 (configuration not stated)
inactive: [2] | [3] | [6] | [7] | [8] | [9]

CC(=O)c1ccccc1O
not listed: [1] | [10]
inactive: all other assays above

C=CCNCC=C
not listed: [1] | [5]
inactive: all other assays above

CCCCCCCCCCCCc1ccc(O)cc1
inactive: [3] | [10] | [5] | [6] | [7] | [9]

Cc1cc(C)n(CO)n1
not listed: [1] | [2] | [7]
inactive: all other assays above

CC(=O)OC/C=C(/C)CCC=C(C)C
not listed: [1] | [4]
inactive: all other assays above

CCCCC(=O)O
not listed: [1]
inactive: all other assays above

CCCCC1C(=O)N(c2ccccc2)N(c2ccccc2)C1=O
not listed: [1]
inactive: all other assays above

CCCCC/C=C\C/C=C\CCCCCCCC(=O)O
active: [10] 76.9 µM | [5] 100 µM | [6] 153 µM
not listed: [1]
inactive: all other assays above

c1ccc(Nc2cccc3ccccc23)cc1
active: [2] 48.3 µM | [3] 45.7 µM | [4] 33.4 µM | [6] 53.7 µM | [8] 49.2 µM | [9] 33.4 µM
inactive: [10] | [5]

CCCCc1ccc(Cl)cc1
inactive: [3] | [5] | [6] | [7] | [8] | [9]

CCCCCCCCCCCCCc1ccccc1
inactive: [3] | [4] | [5] | [6] | [8] | [9]

Oc1ccc(-c2ccccc2)c(Cl)c1
active: [4] 43.1 µM | [6] 60.2 µM | [8] 33.4 µM
inactive: [3] | [10] | [9]

CCCCCCCCCCCCC
not listed: [1] | [2]
inactive: all other assays above

C=C(C)C(=O)OCCCCCCCCCCCC
active: [4] 100 µM
not listed: [1] | [8]
inactive: all other assays above

CCCCCOC(=O)CCCCC
not listed: [1]
inactive: all other assays above

CCC[Si](OC)(OC)OC
not listed: [1]
inactive: all other assays above

Nc1ccc(C(=O)OCCCOC(=O)c2ccc(N)cc2)cc1
not listed: [1] | [5]
inactive: all other assays above

CC(C)(C)N
not listed: [1] | [2]
inactive: all other assays above

C=CCCCCCCCCO
active: [5] 29.3 µM
not listed: [1] | [6] | [9]
inactive: all other assays above

CC(C)c1cccc(C(C)C)c1N
not listed: [1] | [4]
inactive: all other assays above

CC(C)C(=O)OCCc1ccccc1
not listed: [1] | [6] | [7]
inactive: all other assays above

CCCCOCC(C)O (configuration not stated)
not listed: [1] | [4] | [7]
inactive: all other assays above

Nc1ccnc(=O)[nH]1
not listed: [1] | [4] | [5]
inactive: all other assays above

O=C(O)C(F)(F)C(F)(F)C(F)(F)C(F)(F)C(=O)O
not listed: [1]
inactive: all other assays above

[Cl][Eu]([Cl])[Cl]
not listed: [1] | [10]
inactive: all other assays above

O=C1CCCCCCCCCCC1
not listed: [1] | [7] | [10]
inactive: all other assays above

CC1=C(O)C(=O)C(C)O1 (configuration not stated)
not listed: [1]
inactive: all other assays above

CC=C(C)C=CC=C(C)C
not listed: [1] | [4]
inactive: all other assays above

CC1CCC(=O)C1=O (configuration not stated)
not listed: [1]
inactive: all other assays above

CCCCCCCOC(=O)c1ccc(O)cc1
active: [10] 24.3 µM | [5] 49.8 µM | [9] 53.1 µM
not listed: [1] | [4]
inactive: all other assays above

CC(=O)OCc1ccccc1
not listed: [1] | [4] | [10]
inactive: all other assays above

CN(C)c1ccc2nc3ccc(=[N+](C)C)cc-3sc2c1
inactive: [2] | [3] | [10] | [9]
active: [4] 1.69 µM | [6] 19.8 µM
